This experiment can be described thus: NCI Yeast Anticancer Drug Screen. Data for the sgs1 strain (AID 173).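 Further: 0% = growth of vehicle-only control cultures.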 The following applies: S. cerevisiae sgs1 mutant, stronger effect = higher value. Here is the method:
Growth inhibition of yeast strains with defined genetic alterations is measured as a screen for potential anti-cancer activity. Selected strains with alterations in DNA damage repair or cell cycle control were exposed to compounds and growth inhibition was measured relative to vehicle treated controls. The strain used in this assay is sgs1

Compounds without any hit were thinned out: in the full panel of roughly 79,000, 15% have a hit. Unmarked numbers belong to inactive results. Activity calls are given as the source filed them. No stated cut-off is given here; in the data, active means growth inhibition above about 70%; inactive means the rest.

On to `NC(N)=NCCCS(=O)(=O)Nc1ccc(Nc2c3ccccc3nc3cc([N+](=O)[O-])ccc23)cc1`, for which the growth inhibition is, setting by setting: (at 1.2 µM) 29%; (at 3.7 µM) 1%; (at 11.0 µM) -13%; (at 33.0 µM) 23%; (at 100.0 µM) 69%.

For `O=C1C(Cl)=C(Cl)C(Cl)(Cl)C(Cl)C1(Cl)Cl` (stereo not given), the growth inhibition reads like this: (at 1.2 µM) -7%; (at 3.7 µM) 36%; (at 11.0 µM) 81% (active); (at 33.0 µM) 100% (active); (at 100.0 µM) 99% (active).

For the molecule `Nc1nc(N)c2cc(Sc3ccc4ccccc4c3)ccc2n1`, the growth inhibition is 3% (at 1.2 µM); 38% (at 3.7 µM); 80% (active) (at 11.0 µM); 94% (active) (at 33.0 µM); 91% (active) (at 100.0 µM).

For the molecule `Cc1cccc(/C=N/NC(=S)N(C)CCc2ccccn2)n1`, the growth inhibition is 97% (active) (at 1.2 µM); 98% (active) (at 3.7 µM); 99% (active) (at 11.0 µM); 99% (active) (at 33.0 µM); 98% (active) (at 100.0 µM).

For the molecule `S=C1SCN(CCc2ccccc2)CN1CCc1ccccc1`, the growth inhibition (at 1.2 µM) was -5%; the growth inhibition (at 3.7 µM) was 16%; the growth inhibition (at 11.0 µM) is 31%; the growth inhibition (at 33.0 µM) was 59%; the growth inhibition (at 100.0 µM) is 48%.

Take `CC(=O)[O-].O=C([CH-]C(=O)c1ccccc1)c1ccccc1.O=C([CH-]C(=O)c1ccccc1)c1ccccc1.[Sm+3]`: the growth inhibition runs as follows: (at 1.2 µM) 2%; (at 3.7 µM) 7%; (at 11.0 µM) 59%; (at 33.0 µM) 97% (active); (at 100.0 µM) 97% (active).

Take `CC1CCC2(C(=O)O)CCC3(C)C(=CCC4C5(C)CC(O)C(O)C(C)(CO)C5C(O)CC43C)C2C1C` (stereo not given): the growth inhibition was -4% (at 1.2 µM); 9% (at 3.7 µM); -10% (at 11.0 µM); -17% (at 33.0 µM); 95% (active) (at 100.0 µM).

Take `N#C/C(=C\c1ccccc1)c1ccccc1F`: the growth inhibition was -1% (at 1.2 µM); -1% (at 3.7 µM); 1% (at 11.0 µM); 1% (at 33.0 µM); 2% (at 100.0 µM).
